Values joined by “and” are separate entries in the source; they are usually repeats but may differ in a detail not shown here. Equal entries are not always repeated. About 2,000 (36%) of roughly 5,500 compounds were called active. Roughly 18% stayed inconclusive and do not appear here. No stated cut-off is given here; in the data, active means normalized growth mostly below about 0.91 (no sharp cut-off); inconclusive means no clear call, values can overlap the other calls; inactive means mostly above about 0.92. The list shows a part of the results.
Assay: chemical genetic growth profiling, strain panel (AID 1159580);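 further: tested at 20 µM; growth read once vehicle control cultures reached saturation at 30 °C; 1 = growth at the plate median or of vehicle wells; lower values mean less growth of the strain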
Details: growth OD

Measured: normalized growth

CCC1(c2ccc(N)cc2)CCC(=O)NC1=O (stereo not drawn)
inactive: S. cerevisiae deletion strains, locus YJR075W, strain HOC1, hits give low values 0.998 | S. cerevisiae deletion strains, locus YKL009W, strain mrt4, hits give low values 1.01 | S. cerevisiae deletion strains, locus YKL068W, hits give low values 1 | S. cerevisiae deletion strains, locus YKL085W, strain MDH1 (second series), hits give low values 1 | S. cerevisiae deletion strains, locus YKL085W, strain MDH1, hits give low values 1 | S. cerevisiae deletion strains, locus YKL160W, strain elf1, hits give low values 0.939 | S. cerevisiae deletion strains, locus YKR001C, strain vps1, hits give low values 0.995 | S. cerevisiae deletion strains, locus YKR026C, strain gcn3, hits give low values 0.961 | S. cerevisiae deletion strains, locus YKR091W, strain srl3, hits give low values 0.977 | S. cerevisiae deletion strains, locus YLL001W, strain dnm1, hits give low values 0.903 | S. cerevisiae deletion strains, locus YLL026W, hits give low values 0.956 | S. cerevisiae deletion strains, locus YLL041C, strain sdh2, hits give low values 0.968 | S. cerevisiae deletion strains, locus YLR027C, strain aat2, hits give low values 0.94 | S. cerevisiae deletion strains, locus YLR039C, strain RIC1, hits give low values 1.02 | S. cerevisiae deletion strains, locus YLR058C, strain SHM2, hits give low values 1.01 | S. cerevisiae deletion strains, locus YLR102C, strain apc9, hits give low values 0.992 | S. cerevisiae deletion strains, locus YLR113W, strain HOG1, hits give low values 1.06 | S. cerevisiae deletion strains, locus YLR221C, strain rsa3, hits give low values 0.99 | S. cerevisiae deletion strains, locus YLR258W, strain gsy2, hits give low values 0.992 | S. cerevisiae deletion strains, locus YLR262C, strain YPT6 (second series), hits give low values 0.999 | S. cerevisiae deletion strains, locus YLR262C, strain YPT6, hits give low values 1.03 | S. cerevisiae deletion strains, locus YLR268W, strain sec22, hits give low values 1.01 | S. cerevisiae deletion strains, locus YLR320W, strain mms22, hits give low values 0.978 | S. cerevisiae deletion strains, locus YLR330W, strain CHS5, hits give low values 1.01 | S. cerevisiae deletion strains, locus YLR342W, strain FKS1 (second series), hits give low values 1.02 | S. cerevisiae deletion strains, locus YLR342W, strain FKS1, hits give low values 0.926 | S. cerevisiae deletion strains, locus YLR357W, strain rsc2, hits give low values 0.917 | S. cerevisiae deletion strains, locus YLR370C, strain arc18, hits give low values 0.969 | S. cerevisiae deletion strains, locus YLR371W, strain rom2, hits give low values 0.997 | S. cerevisiae deletion strains, locus YLR384C, strain iki3, hits give low values 0.972 | S. cerevisiae deletion strains, locus YLR418C, strain cdc73, hits give low values 1 | S. cerevisiae deletion strains, locus YML016C, strain PPZ1, hits give low values 1.01 | S. cerevisiae deletion strains, locus YML032C, strain rad52, hits give low values 1 | S. cerevisiae deletion strains, locus YML120C, strain ndi1, hits give low values 0.93 | S. cerevisiae deletion strains, locus YML124C, strain tub3, hits give low values 0.985 | S. cerevisiae deletion strains, locus YMR058W, strain fet3, hits give low values 0.944 | S. cerevisiae deletion strains, locus YMR078C, strain ctf18, hits give low values 0.997 | S. cerevisiae deletion strains, locus YMR125W, strain sto1, hits give low values 0.988 | S. cerevisiae deletion strains, locus YMR129W, hits give low values 0.969 | S. cerevisiae deletion strains, locus YMR205C, strain PFK2, hits give low values 1 | S. cerevisiae deletion strains, locus YMR223W, strain ubp8, hits give low values 0.993 | S. cerevisiae deletion strains, locus YMR231W, strain pep5, hits give low values 0.973 | S. cerevisiae deletion strains, locus YMR263W, strain SAP30, hits give low values 1 | S. cerevisiae deletion strains, locus YMR307W, strain GAS1, hits give low values 0.942 | S. cerevisiae deletion strains, locus YNL067W, strain RPL9B, hits give low values 0.997 | S. cerevisiae deletion strains, locus YNL071W, strain lat1, hits give low values 0.986 | S. cerevisiae deletion strains, locus YNL128W, strain TEP1, hits give low values 1.01 | S. cerevisiae deletion strains, locus YNL153C, strain GIM3, hits give low values 1.02 | S. cerevisiae deletion strains, locus YNL175C, strain NOP13, hits give low values 0.992 | S. cerevisiae deletion strains, locus YNL183C, strain NPR1, hits give low values 0.974 | S. cerevisiae deletion strains, locus YNL197C, strain WHI3, hits give low values 0.987 | S. cerevisiae deletion strains, locus YNL209W, strain ssb2, hits give low values 0.997 | S. cerevisiae deletion strains, locus YNL224C, strain SQS1, hits give low values 1.02 | S. cerevisiae deletion strains, locus YNL233W, strain BNI4, hits give low values 0.994 | S. cerevisiae deletion strains, locus YNL248C, strain rpa49, hits give low values 0.955 | S. cerevisiae deletion strains, locus YNL250W, strain rad50, hits give low values 1 | S. cerevisiae deletion strains, locus YNL271C, strain bni1, hits give low values 0.995 | S. cerevisiae deletion strains, locus YNL298W, strain CLA4, hits give low values 0.992 | S. cerevisiae deletion strains, locus YNL307C, strain MCK1, hits give low values 0.999 | S. cerevisiae deletion strains, locus YNL322C, strain KRE1 (second series), hits give low values 0.973 | S. cerevisiae deletion strains, locus YNL322C, strain KRE1, hits give low values 0.996 and 1.02 | S. cerevisiae deletion strains, locus YNR049C, strain mso1, hits give low values 0.971 | S. cerevisiae deletion strains, locus YNR052C, strain pop2, hits give low values 0.988 | S. cerevisiae deletion strains, locus YOL012C, strain htz1 0.83 | S. cerevisiae deletion strains, locus YOL147C, strain pex11, hits give low values 0.999 | S. cerevisiae deletion strains, locus YOR001W, strain rrp6, hits give low values 0.934 | S. cerevisiae deletion strains, locus YOR061W, strain CKA2, hits give low values 1.02 | S. cerevisiae deletion strains, locus YOR069W, strain VPS5, hits give low values 1 | S. cerevisiae deletion strains, locus YOR070C, strain gyp1, hits give low values 0.987 | S. cerevisiae deletion strains, locus YOR080W, strain dia2, hits give low values 0.958 | S. cerevisiae deletion strains, locus YOR083W, strain WHI5 (second series), hits give low values 1.02 | S. cerevisiae deletion strains, locus YOR083W, strain WHI5, hits give low values 0.922 | S. cerevisiae deletion strains, locus YOR106W, strain vam3, hits give low values 0.899 | S. cerevisiae deletion strains, locus YOR136W, strain idh2, hits give low values 0.983 | S. cerevisiae deletion strains, locus YOR144C, strain elg1, hits give low values 1 | S. cerevisiae deletion strains, locus YOR184W, strain ser1, hits give low values 1.02 | S. cerevisiae deletion strains, locus YOR231W, strain MKK1, hits give low values 1.05 | S. cerevisiae deletion strains, locus YOR265W, strain rbl2, hits give low values 0.966 | S. cerevisiae deletion strains, locus YOR270C, strain vph1, hits give low values 0.977 | S. cerevisiae deletion strains, locus YOR290C, strain snf2, hits give low values 0.995 | S. cerevisiae deletion strains, locus YOR316C, strain cot1, hits give low values 0.996 | S. cerevisiae deletion strains, locus YPL051W, strain arl3, hits give low values 0.962 | S. cerevisiae deletion strains, locus YPL106C, strain sse1, hits give low values 1 | S. cerevisiae deletion strains, locus YPL240C, strain hsp82, hits give low values 0.983 | S. cerevisiae deletion strains, locus YPL241C, strain CIN2, hits give low values 1 and 1.01 | S. cerevisiae deletion strains, locus YPL256C, strain CLN2, hits give low values 1.07 | S. cerevisiae deletion strains, locus YPR119W, strain clb2, hits give low values 0.991 | S. cerevisiae deletion strains, locus YPR141C, strain kar3, hits give low values 1 | S. cerevisiae deletion strains, locus YPR163C, strain tif3, hits give low values 1 | S. cerevisiae deletion strains, locus YPR167C, strain met16, hits give low values 0.997 | S. cerevisiae deletion strains, strain wtn01, hits give low values 0.985 | S. cerevisiae strains, strain wild type, hits give low values 1.01
active: S. cerevisiae deletion strains, locus YPL078C, strain atp4, hits give low values 0.89

— PubChem BioAssay AID1159580 (chemical genetic matrix, 2015)
